Bioassay records (PubChem BioAssay)
TDP1 cell CPT – growth inhibition of DT40 Tdp1-/-;hTDP1 cells with camptothecin (screen for TDP1 inhibitors). Potency, µM (titrated, usually from 46.2 µM), hits mostly inhibitors. chicken DT40 Tdp1-/-;hTDP1 cells + 20 nM CPT, ATP luminescence, 48 h. 12% of 420,000 active. AID 686979; note: nearly all actives have a fitted effect of over 55% in size
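Cell growth measured by CellTiter-Glo luminescence after a minimum 48 h, 37 C compound exposure with 20 nM CPT in Tdp1-knockout DT40 cells stably expressing hTDP1, seeded 400/well; qHTS titration format.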
TDP1 cell noCPT – qHTS for Inhibitors of human tyrosyl-DNA phosphodiesterase 1 (TDP1): qHTS in cells in absence of CPT. DT40 Tdp1-/- hTDP1 cells, no CPT, ATP luminescence, 48 h. Potency, µM (highest dose often 46.2 µM), actives largely listed as inhibitors. 15% of 420,000 active. AID 686978, 2013; note: nearly all actives have a fitted effect of over 55% in size
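Cells were dispensed at 400 per well, compounds added by pin tool, plates incubated ≥48 hr at 37 °C, then CellTiter-Glo added for 30 min at room temperature before luminescence reading. Line: DT40 Tdp1-/- complemented with hTDP1; camptothecin omitted.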
HT1080 IDH1KD tx – kills HT-1080 cells with IDH1 knockdown; HT-1080 IDH1 knockdown viability, ATP luminescence, 48 h; Potency, µM (series often up to 46.1 µM), hits mostly cytotoxic; 2% of 360,000 active; AID 686971
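Luminescent ATP read-out (CellTiter-Glo, 10 min at room temperature) after 48 h compound exposure at 37 °C gave viability of IDH1-knockdown HT-1080 cells. Activity was normalised to DMSO and cell-free wells, then fitted as concentration-response curves.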
HT1080-NT tox – kills 2HG-producing HT-1080-NT fibrosarcoma cells; HT-1080-NT fibrosarcoma viability, CellTiter-Glo ATP luminescence, 48 h; Potency, µM (series often up to 46.1 µM), usual class: cytotoxic; 1.6% of 360,000 active; AID 686970;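 note: NT is the 2HG producing partner of a matched IDH1 knockdown line; nearly all actives have a fitted effect of over 55% in size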
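HT-1080-NT fibrosarcoma cells (2HG-overproducing), 750 cells/well in RPMI with 5% FBS, dosed after 2 h and incubated 48 h at 37C. CellTiter-Glo luminescence normalized to DMSO and no-cell wells; concentration-response curves fitted and classed.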
IL1B secr inh – blocks inflammasome-driven IL-1 beta release | THP-1 LPS/ATP IL-1B secretion, AlphaLISA, 16 h; hits give low values | activity change, % at 57.5 µM | 4.7% of 360,000 active; in the data active = activity change below about -50%; inconclusive = mostly about -30% to -49%
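Secreted IL-1B measured by AlphaLISA bead assay after 16 h compound exposure of THP-1 cells; compounds (final up to 57.5 uM) added 1 h before LPS (250 ng/mL) and ATP (1.25 mM) stimulation; lower signal means less secretion.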
Large screens that a line does not name were inactive. This is a sample that favours compounds with a hit; in the whole collection about 19% have one here. Unless noted, calls come from the whole dose curve; as a rule, active = well fitted curve in the direction sought with a large enough effect; inconclusive = small, poorly fitted or top-dose-only effect, or another doubt; inactive = no such curve, though single readings can be large; an effect the other way counts as inactive or inconclusive.

CC(C)N(C)Cc1nnnn1CC(=O)N(C)Cc1ccc(F)cc1	none
O=C(N/N=C/c1ccc(N2CCOCC2)cc1)c1ccncc1	none
CC(C)CC1C(=O)N(Cc2cn(CCC3OCCCO3)nn2)CCS(=O)(=O)N1Cc1ccc(-c2ccc(Cl)c(Cl)c2)cc1 (stereo unspecified)	TDP1 cell CPT 15µM, TDP1 cell noCPT 16µM, HT1080 IDH1KD tx inconclusive, HT1080-NT tox inconclusive, IL1B secr inh inconclusive
CCCCc1ccc(/C(C)=N/Nc2cc(N3CCOCC3)nc(C)n2)cc1	TDP1 cell CPT inconclusive, TDP1 cell noCPT 23.1µM, HT1080 IDH1KD tx inconclusive, HT1080-NT tox inconclusive
O=C(NCc1ccccc1CN1CCCC1)c1ccc(S(=O)(=O)Nc2ccccc2)cc1	TDP1 cell CPT 21µM, TDP1 cell noCPT 13µM, HT1080 IDH1KD tx inconclusive, IL1B secr inh inconclusive
COc1ccc(CNC(=O)C2(C)Cc3c(-c4cccc(C(N)=O)c4)ccnc3O2)cc1OC (stereo unspecified)	TDP1 cell noCPT inconclusive
COc1ccc(CCN2C(=O)c3[nH]nc(-c4ccccc4O)c3C2c2cccc(OC)c2)cc1 (stereo unspecified)	TDP1 cell CPT inconclusive, TDP1 cell noCPT 18µM (no result: HT1080 IDH1KD tx, HT1080-NT tox, IL1B secr inh)
Cc1ccc(NS(=O)(=O)c2cc(NC(=O)c3ccc4c(c3)NC(=O)CS4)ccc2C)c(C)c1	TDP1 cell CPT inconclusive, TDP1 cell noCPT inconclusive, HT1080 IDH1KD tx inconclusive, HT1080-NT tox inconclusive, IL1B secr inh -115
CCOC(=O)/C=C/c1ccc2c(c1)S(=O)(=O)N(Cc1ccc(OC)cc1)[C@H]2CC(=O)OCC	TDP1 cell CPT 21µM, TDP1 cell noCPT 13µM
c1cc(Nc2ncnc3sccc23)cc(-c2nnc3n2CCCCC3)c1	TDP1 cell CPT 20.6µM, TDP1 cell noCPT inconclusive
COc1cc(/C=C2\SC(N)=NC2=O)cc(OC)c1	TDP1 cell CPT 18.4µM, TDP1 cell noCPT inconclusive
c1ccc2c(CN3CCOCC3)c3ccccc3c(CN3CCOCC3)c2c1	TDP1 cell CPT inconclusive, TDP1 cell noCPT inconclusive
O=C(NCc1cn(-c2ccccc2)nc1-c1ccc(F)cc1)c1cccc([N+](=O)[O-])c1	TDP1 cell CPT inconclusive, TDP1 cell noCPT inconclusive, IL1B secr inh -75
O=C(Nc1ccc(Cl)cc1)Nc1ccccc1Sc1ncc([N+](=O)[O-])s1	TDP1 cell CPT 6.5µM, TDP1 cell noCPT 6.5µM, HT1080 IDH1KD tx inconclusive, HT1080-NT tox inconclusive
COc1cc2cc[n+](Cc3ccc([N+](=O)[O-])cc3)cc2cc1OC	TDP1 cell CPT 18µM, TDP1 cell noCPT inconclusive
Cc1ccc(CN2C(=O)CN(C3CCCCCC3)C(=O)C2c2ccc(F)cc2)cc1 (stereo unspecified)	TDP1 cell CPT 18.4µM, TDP1 cell noCPT 16.4µM (no result: HT1080 IDH1KD tx, HT1080-NT tox, IL1B secr inh)
CC(C)C1C(=O)N(Cc2cn(CCC3OCCO3)nn2)CCS(=O)(=O)N1Cc1ccc(-c2ccncc2)cc1 (stereo unspecified)	none
CC1(C(=O)O)CCC2(C)CCC3(C)C(=CC(=O)C4C5(C)CCC(=O)C(C)(C)C5CCC43C)C2C1 (stereo unspecified)	none
COc1ccccc1C(=O)Nc1ccc2c(c1)nc(CCNC(=O)c1ccco1)n2C	TDP1 cell CPT 1.3µM, TDP1 cell noCPT 0.92µM, HT1080 IDH1KD tx 4.6µM, HT1080-NT tox inconclusive
CC1CC(C)CN(CCCNC(=O)C2CCN(c3nnc(-n4cccc4)s3)CC2)C1 (stereo unspecified)	IL1B secr inh inconclusive
Cc1cnc(NC(=O)c2sc(Nc3ccccc3)nc2N)o1	TDP1 cell CPT inconclusive, TDP1 cell noCPT inconclusive
CCC(=O)c1ccc(N2CCOCC2)c(F)c1	none
O=C(Nc1cc(C(=O)NC2CCOCC2)c2c(c1)ncn2C1CCCC1)c1ccccc1	none (no result: HT1080 IDH1KD tx, HT1080-NT tox, IL1B secr inh)
COCCn1c(=O)c(-c2ccc(F)cc2)nc2cnc(Nc3cccc(OC)c3)nc21	none (no result: HT1080 IDH1KD tx, HT1080-NT tox, IL1B secr inh)
C=C1C=C(C(F)F)n2ncc(C(=O)NCCc3ccc(Cl)cc3)c2N1	TDP1 cell CPT 12.6µM, TDP1 cell noCPT inconclusive (no result: HT1080 IDH1KD tx, HT1080-NT tox, IL1B secr inh)
O=C(CSc1ccc(Cl)cc1)Nc1cccc(-c2nnc(-c3ccco3)o2)c1	TDP1 cell CPT inconclusive, TDP1 cell noCPT inconclusive, HT1080 IDH1KD tx inconclusive
COc1ccc(NC(=O)CSc2nnc(NC(=O)C3CCC3)s2)c(OC)c1	none
C[C@@H]1CN(Cc2ccc3c(c2)CN(Cc2cccc(O)c2)CCO3)C[C@H](C)O1	TDP1 cell noCPT inconclusive (no result: HT1080 IDH1KD tx, HT1080-NT tox, IL1B secr inh)
O=C1CC(c2ccccc2)Cc2[nH]c(=O)c(-c3nc(-c4ccc(F)cc4)cs3)cc21 (stereo unspecified)	TDP1 cell CPT 5.17µM, TDP1 cell noCPT 3.26µM (no result: HT1080 IDH1KD tx, HT1080-NT tox, IL1B secr inh)
COc1ccc(C(=O)N2CCC[C@@]3(CCN(c4ncccn4)C3)C2)cc1	none (no result: HT1080 IDH1KD tx, HT1080-NT tox, IL1B secr inh)
CC(=O)C1=CCC(c2ccccc2)N(Cc2ccccc2)C1 (stereo unspecified)	TDP1 cell CPT inconclusive, TDP1 cell noCPT 15µM, HT1080 IDH1KD tx inconclusive, HT1080-NT tox inconclusive, IL1B secr inh -112
COc1ccc(Cl)c2sc(N(CCN(C)C)C(=O)C3=COCCO3)nc12	TDP1 cell noCPT inconclusive
Cc1cc(C(=O)N/N=C/c2c3ccccc3cc3ccccc23)n[nH]1	TDP1 cell CPT inconclusive, TDP1 cell noCPT 9.2µM, HT1080 IDH1KD tx 16.4µM, HT1080-NT tox inconclusive
C=CCc1cc(/C=C2/NC(=S)NC2=O)cc(OC)c1O	TDP1 cell CPT 15µM, TDP1 cell noCPT 21µM
CCOc1ccccc1N1CC(C(=O)NNC(=O)c2cc(OC)c(OC)c(OC)c2)CC1=O (stereo unspecified)	TDP1 cell noCPT 3.66µM
CCOc1ccc(NC(=O)CSc2oc(-c3ccc(C)cc3)nc2S(=O)(=O)c2ccc(C)cc2)cc1	TDP1 cell CPT 7.3µM, TDP1 cell noCPT 5.8µM (no result: HT1080 IDH1KD tx, HT1080-NT tox, IL1B secr inh)
O=C(c1cnccn1)N1CCC2(CC1)CN(Cc1cc(C(F)(F)F)cc(C(F)(F)F)c1)C2	none (no result: HT1080 IDH1KD tx, HT1080-NT tox, IL1B secr inh)
O=C(CN1CCN(S(=O)(=O)c2cc(Cl)ccc2Cl)CC1)Nc1ccc2c(c1)OCCO2	TDP1 cell CPT inconclusive, TDP1 cell noCPT inconclusive
CC(=O)N1CCC(C(=O)NCCOc2ccc(C)cc2)CC1	none
NC(=O)c1ccccc1N=Cc1cccnc1	TDP1 cell CPT inconclusive
CCOCC(=O)Nc1ccccc1C(=O)O	none
CCN(CC)S(=O)(=O)c1ccc(C)c(NC(=O)CSc2nc3ccccc3[nH]2)c1	TDP1 cell CPT inconclusive, TDP1 cell noCPT 23µM
COc1cc(/C=C/[N+](=O)[O-])ccc1OC(=O)c1cc2ccccc2oc1=O	TDP1 cell CPT inconclusive, TDP1 cell noCPT 26µM
Cc1cccc(-c2cc3nc(C)cc(NCCCn4ccnc4)n3n2)c1	TDP1 cell CPT inconclusive, TDP1 cell noCPT 23µM, HT1080 IDH1KD tx inconclusive, HT1080-NT tox inconclusive, IL1B secr inh -106
CC(C)(C)n1nnnc1C(c1cccc(C#N)c1)N1CCN2CCCC2C1 (stereo unspecified)	none
O=C(Nc1ccc(Cl)cc1)c1cccc(S(=O)(=O)Nc2ccccn2)c1	none
CC1CCCN(c2ncnc3c2nnn3C)C1 (stereo unspecified)	none (no result: HT1080 IDH1KD tx, HT1080-NT tox, IL1B secr inh)
CO/N=C/c1ccc(Oc2ccc(C)cc2)c([N+](=O)[O-])c1	TDP1 cell CPT inconclusive, TDP1 cell noCPT 21µM
CC(C)Cn1cnc2c(SCc3ccccc3F)nc(N)nc21	TDP1 cell CPT inconclusive, TDP1 cell noCPT inconclusive
COc1ccc(-c2cn[nH]c2-c2ccc(O)cc2O)cc1	TDP1 cell CPT inconclusive, TDP1 cell noCPT inconclusive
Cc1ccc(NC(=O)CC(C)S(=O)(=O)c2ccc3c(c2)NC(=O)CO3)cc1C (stereo unspecified)	TDP1 cell CPT inconclusive, TDP1 cell noCPT inconclusive
